# Calls of active or inactive are those of the source.
# Legend:
# [1] = tested on: PRMT1 (protein arginine N-methyltransferase 1); assay: small molecules binding arginine methyltransferase PRMT1 – biochemical, small-molecule microarray, 635 nm fluorescence, primary screen (AID 1088); conditions: higher = more signal;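 also: binding of Prmt1 protein to compounds spotted on small-molecule microarray slides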
# [2] = growth effects on S. cerevisiae YJM789 – YJM789 clinical isolate, OD600, 24 h, basal, primary screen (AID 1089); conditions: higher = more signal, called active from +8 up or from −8 down;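 also: growth of clinical yeast isolate S. cerevisiae YJM 789 seeded 1000 cells per well; test concentration not given here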
# [3] = S. pombe growth modifiers, basal conditions – strain 972, OD600, 24 h, no modulator, primary screen (AID 1090);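 also: basal condition with compound alone and no growth modifier present; test concentration not given here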; conditions: S. pombe 972 growth, higher = more signal, called active from +8 up or from −8 down
# [4] = budding yeast growth modifiers under rapamycin – strain BY4716, OD600, 96 h, primary screen (AID 1091); also: test concentration not given here; conditions: S. cerevisiae BY4716 + rapamycin, higher = more signal, called active from +8 up or from −8 down
# [5] = target: Torsin-1A-interacting protein 2 (Homo sapiens) (UniProt Q8NFQ8); assay: small molecules binding lysate-expressed LULL1 – cell lysate, human LULL1 lysate, 635/667 nm fluorescence, primary screen (AID 1092); conditions: small-molecule microarray, hLULL1 lysate binding, 635 nm fluorescence; higher = more signal;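 also: probe is lysate of COS7 cells overexpressing human LULL1; score merges per-feature 667 nm fluorescence with signal-to-noise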
# [6] = optical density change of DRC41 E. coli – strain DRC41, OD650, 24 h, E. coli filamentation project, primary screen (AID 1093);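 also: MC1000 strain lacking acrAB efflux and sulA so SOS filamentation is blocked; test concentration not given here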; conditions: E. coli DRC41 growth, higher = more signal, called active from +8 up or from −8 down
# [7] = probe aLefty2 binding to arrayed compounds – biochemical, biotinylated probe, 635/667 nm fluorescence, primary screen (AID 1094); conditions: small-molecule microarray, higher = more signal;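 also: score merges spot fluorescence near 667 nm with spot signal-to-noise ratio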
# [8] = tested on: Noggin (protein binding on small-molecule microarray); assay: small molecules binding Noggin protein – biochemical, 635/667 nm fluorescence, primary screen (AID 1095); conditions: 635 nm fluorescence, higher = more signal;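 also: score merges 667 nm feature fluorescence with signal to noise over triplicate slides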
# [9] = target: Neurogenic locus notch homolog protein 3 (Homo sapiens) (UniProt Q9UM47); assay: small molecules binding NOTCH3 protein – biochemical, 635/667 nm fluorescence, primary screen (AID 1096); conditions: small-molecule microarray, 635 nm fluorescence, higher = more signal
# [10] = probe aEGFR binding to arrayed compounds – biochemical, biotinylated probe, 635/667 nm fluorescence, primary screen (AID 1097); conditions: small-molecule microarray, higher = more signal;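 also: probe is a biotinylated anti-EGFR antibody binding compounds printed on slides; score combines fluorescence near 667 nm and signal to noise of each spot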
# Neurogenic locus notch homolog protein 3 (Homo sapiens), sequence (Q9UM47 whole entry, looked up): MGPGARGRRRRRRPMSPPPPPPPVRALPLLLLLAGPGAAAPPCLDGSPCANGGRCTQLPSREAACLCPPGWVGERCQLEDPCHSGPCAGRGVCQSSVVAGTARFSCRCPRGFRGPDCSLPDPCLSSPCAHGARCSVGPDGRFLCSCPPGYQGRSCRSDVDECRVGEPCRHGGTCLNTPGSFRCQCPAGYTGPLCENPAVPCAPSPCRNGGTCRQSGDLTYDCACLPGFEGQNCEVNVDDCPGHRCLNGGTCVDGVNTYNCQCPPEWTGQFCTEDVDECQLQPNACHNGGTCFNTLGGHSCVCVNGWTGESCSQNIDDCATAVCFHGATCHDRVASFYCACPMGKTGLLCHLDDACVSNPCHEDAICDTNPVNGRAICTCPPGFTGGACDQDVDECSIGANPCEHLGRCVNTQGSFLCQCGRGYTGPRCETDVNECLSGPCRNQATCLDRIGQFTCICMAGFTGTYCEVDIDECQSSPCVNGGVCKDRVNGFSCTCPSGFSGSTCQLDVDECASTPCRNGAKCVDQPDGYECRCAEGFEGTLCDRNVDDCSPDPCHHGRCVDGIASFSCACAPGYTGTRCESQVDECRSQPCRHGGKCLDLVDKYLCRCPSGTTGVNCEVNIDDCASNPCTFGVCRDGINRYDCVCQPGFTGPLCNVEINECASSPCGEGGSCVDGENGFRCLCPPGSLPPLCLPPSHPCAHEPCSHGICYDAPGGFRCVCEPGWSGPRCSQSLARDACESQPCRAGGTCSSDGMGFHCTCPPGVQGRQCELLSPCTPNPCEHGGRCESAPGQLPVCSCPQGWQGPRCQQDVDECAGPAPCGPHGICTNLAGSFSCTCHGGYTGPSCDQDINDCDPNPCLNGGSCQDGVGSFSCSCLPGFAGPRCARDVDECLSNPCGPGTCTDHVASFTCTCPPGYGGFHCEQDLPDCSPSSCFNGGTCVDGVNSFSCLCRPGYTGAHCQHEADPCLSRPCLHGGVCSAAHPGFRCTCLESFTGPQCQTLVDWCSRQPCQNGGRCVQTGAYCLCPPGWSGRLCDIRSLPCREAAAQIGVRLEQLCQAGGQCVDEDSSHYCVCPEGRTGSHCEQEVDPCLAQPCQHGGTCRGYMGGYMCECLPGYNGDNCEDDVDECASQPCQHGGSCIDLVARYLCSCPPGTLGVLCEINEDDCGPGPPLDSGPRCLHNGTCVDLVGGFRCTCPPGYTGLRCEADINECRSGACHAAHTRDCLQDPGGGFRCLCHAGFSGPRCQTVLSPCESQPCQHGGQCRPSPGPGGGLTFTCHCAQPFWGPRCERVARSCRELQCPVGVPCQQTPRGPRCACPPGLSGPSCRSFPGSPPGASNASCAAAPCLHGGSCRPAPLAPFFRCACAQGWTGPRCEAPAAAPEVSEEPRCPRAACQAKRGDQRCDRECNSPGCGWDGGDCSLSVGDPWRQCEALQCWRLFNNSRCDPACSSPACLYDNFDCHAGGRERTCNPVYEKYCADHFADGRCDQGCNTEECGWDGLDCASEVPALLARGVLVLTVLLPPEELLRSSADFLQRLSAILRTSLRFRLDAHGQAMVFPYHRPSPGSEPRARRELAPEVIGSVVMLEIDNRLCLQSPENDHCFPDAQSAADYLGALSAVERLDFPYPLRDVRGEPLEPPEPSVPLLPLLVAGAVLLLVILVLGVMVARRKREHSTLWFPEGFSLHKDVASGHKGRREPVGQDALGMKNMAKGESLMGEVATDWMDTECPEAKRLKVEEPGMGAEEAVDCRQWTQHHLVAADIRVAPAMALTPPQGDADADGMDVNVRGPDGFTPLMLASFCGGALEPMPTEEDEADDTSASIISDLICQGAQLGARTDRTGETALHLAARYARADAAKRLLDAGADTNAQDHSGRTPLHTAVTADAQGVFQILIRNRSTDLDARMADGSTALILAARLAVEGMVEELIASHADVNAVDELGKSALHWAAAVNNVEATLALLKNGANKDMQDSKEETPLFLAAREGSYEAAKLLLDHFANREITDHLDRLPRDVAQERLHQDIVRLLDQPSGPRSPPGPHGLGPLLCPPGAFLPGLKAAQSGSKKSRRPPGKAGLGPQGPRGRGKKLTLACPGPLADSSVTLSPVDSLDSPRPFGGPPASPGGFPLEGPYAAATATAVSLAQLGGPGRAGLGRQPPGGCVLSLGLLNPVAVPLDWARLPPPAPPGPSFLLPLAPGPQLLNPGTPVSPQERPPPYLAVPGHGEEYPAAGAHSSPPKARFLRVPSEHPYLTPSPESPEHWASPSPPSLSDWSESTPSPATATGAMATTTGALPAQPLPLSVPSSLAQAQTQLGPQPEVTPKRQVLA
# Torsin-1A-interacting protein 2 (Homo sapiens), sequence (Q8NFQ8 whole entry, looked up): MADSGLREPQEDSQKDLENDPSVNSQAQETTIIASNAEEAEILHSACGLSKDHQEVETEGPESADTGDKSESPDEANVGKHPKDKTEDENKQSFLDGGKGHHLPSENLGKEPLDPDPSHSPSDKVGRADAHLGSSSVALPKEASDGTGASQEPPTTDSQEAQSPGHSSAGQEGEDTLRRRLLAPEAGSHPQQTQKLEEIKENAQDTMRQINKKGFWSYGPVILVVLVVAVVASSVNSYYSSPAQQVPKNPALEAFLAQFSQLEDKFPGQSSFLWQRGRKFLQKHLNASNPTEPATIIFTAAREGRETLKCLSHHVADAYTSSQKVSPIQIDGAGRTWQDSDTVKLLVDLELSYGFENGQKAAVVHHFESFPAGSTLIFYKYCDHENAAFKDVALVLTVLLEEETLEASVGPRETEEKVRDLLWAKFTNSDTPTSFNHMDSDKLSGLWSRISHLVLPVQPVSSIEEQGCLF
Compound,composite z-score [1],z-score [2],z-score [3],z-score [4],composite z-score [5],z-score [6],composite z-score [7],composite z-score [8],composite z-score [9],composite z-score [10]
COC(=O)[C@@]1(Cc2ccccc2)[C@H]2c3cc(C(=O)N(C)C)n(Cc4cc(F)c(F)c(F)c4)c3C[C@H]2CN1C(=O)c1ccccc1,0.664,0.103 (inactive),1.52 (inactive),0.405 (inactive),3.22,-0.832 (inactive),0.461,0.137,1.04,0.218
COCCOC(=O)N1C(=O)[C@@]2(c3ccccc31)[C@H](c1ccc(O)cc1)N1[C@H](c3ccccc3)[C@H](c3ccccc3)OC(=O)[C@H]1[C@@H]2C(N)=O,-0.0183,0.396 (inactive),-0.153 (inactive),0.549 (inactive),2.35,-0.29 (inactive),-0.126,-0.678,-0.474,-0.16
C[N+](C)(C)CCCC[C@@H]1NC(=O)[C@@H]2C[C@H](C(=O)NCCCCCCNC(=O)CS)[C@H](c3cccc(OCCO)c3)N2C1=O,1.12,-1.33 (inactive),-0.333 (inactive),-0.485 (inactive),1.09,-0.102 (inactive),-0.21,1.84,-0.0644,-0.233
COc1ccc([Si](C)(C)[C@H]2[C@H](CCO)O[C@@]3(C(=O)N(Cc4ccccc4)c4ccc(N5C(=O)COc6ccccc65)cc43)[C@@H]2C)cc1,-0.171,0.773 (inactive),-0.494 (inactive),5.54 (inactive),1.14,1.45 (inactive),0.0365,0.177,0.246,-0.126
C/C=C/[C@H](CCn1cc([C@H](O)c2ccccc2)nn1)[Si](C)(C)c1ccc(OC)cc1,-0.144,-0.298 (inactive),-1.05 (inactive),-0.229 (inactive),0.0061,0.0004 (inactive),-0.139,-0.953,-0.999,-0.375
O=C1C2C=CC(C(O)C3CC=CCC3)N(n3cnnc3)C2C(=O)N1Cc1ccccc1 (stereo not given),1.07,-0.504 (inactive),0.196 (inactive),0.0633 (inactive),1.09,-1.09 (inactive),-0.223,-1.05,-0.686,-0.314
CCCCC(=C=CC[C@H](O)c1ccccc1OCCO)C[C@H](O)c1cc(Cl)cc(Cl)c1O,1.1,0.906 (inactive),-1.33 (inactive),0.32 (inactive),1.3,-0.144 (inactive),-0.118,0.453,0.224,-0.163
CC[C@@H]1C=C(C(=O)O)[C@H](c2ccc(C(C)C)cc2)N1S(=O)(=O)c1ccc(C)cc1,1.53,-0.921 (inactive),0.242 (inactive),-1.07 (inactive),3.03,-0.29 (inactive),0.678,-0.0177,1.03,0.516
CC1CC/C=C\[C@H]2OC34C=CCN(c5ccc6ccccc6c5)C(=O)[C@H]3N(CCCCCO)C(=O)[C@@H]4C2C(=O)O1 (stereo not given in full),-0.712,0.231 (inactive),0.0271 (inactive),-0.32 (inactive),-1.87,-0.603 (inactive),0.182,-1.21,-0.7,-0.233
C=CCC(OC(C)=O)[C@@H]1[C@@H](N(Cc2cc3ccccc3o2)C(=O)c2cccc3ccccc23)c2cc(OCCCO)ccc2N1C(=O)Cc1ccc2ccccc2c1 (stereo not given in full),0.37,0.263 (inactive),0.246 (inactive),0.445 (inactive),0.797,0.117 (inactive),-0.0898,-0.233,-0.164,-0.123
CN(C)CCCCNC(=O)[C@@H]1C[C@@H]2C(=O)N[C@@H](CCCCN)C(=O)N2[C@@H]1c1cccc(OCCO)c1,1.02,-0.0533 (inactive),0.286 (inactive),-0.363 (inactive),3.58,-0.285 (inactive),0.197,-0.989,0.37,-0.223
[N-]=[N+]=NCc1ccccc1[C@H]1OC(c2ccc(OCCCO)cc2)=N[C@@]1(Cc1ccccc1)C(=O)O,1.55,-0.36 (inactive),-2.06 (inactive),-0.759 (inactive),2.81,-0.395 (inactive),0.0869,0.462,0.502,0.346
CC1(C)C(=O)C(c2ccccc2)=C2CN3C(=O)N(CCc4ccccc4)C(=O)C3(Cc3ccccc3)C=C21 (stereo not given),-0.377,0.672 (inactive),2.28 (inactive),5.82 (inactive),2.83,-0.723 (inactive),0.336,-0.264,1.12,0.164
O=C1OCC=C[C@H]2OC34C=CCN(Cc5ccccc5)C(=O)[C@H]3N(CCCO)C(=O)[C@@H]4[C@@H]12 (stereo not given in full),0.733,0.393 (inactive),-0.885 (inactive),-0.38 (inactive),3.71,2.76 (inactive),0.694,0.319,0.288,-0.0703

# Reference: PubChem BioAssay
